A short description of test [1]: Caspase-3/7 induction in HepG2 cells by small molecules, qHTS assay (AID 1346978). Also: nearly all actives have a fitted effect of over 15% in size. Put shortly: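 Wild-type HepG2 cells (2,000/well) were settled 5 h at 37 C, 5% CO2, then exposed to compounds in DMSO for 17 h. Caspase-3/7 activity was read by luminescence 30 min after adding Caspase-Glo 3/7 reagent at room temperature.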
(In general: qHTS replaces the single test concentration by a dilution series.)

Test [2] in a line: Caspase-3/7 induction in CHO-K1 cells by small molecules, qHTS cell viability counter screen (AID 1346979). Also: nearly all actives have a fitted effect of over 35% in size. In short, it runs like this:
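Wild-type CHO-K1 cells were seeded at 1,500 per well, rested 5hr at 37 C, then exposed to compounds in DMSO. After 16hr, CellTiter-Fluor reagent was added and fluorescence read 1hr later as the viability measure.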

Test [3] in a line: Caspase-3/7 induction in CHO-K1 cells by small molecules, qHTS assay (AID 1346980). Also: nearly all actives have a fitted effect of over 15% in size. In short, it runs like this:
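Wild-type cells were seeded at 1,500 per well and settled 5 hr at 37 C, 5% CO2, then exposed to DMSO-dissolved compounds for 17 hr. Caspase-Glo 3/7 reagent was added, and luminescence was read after 30min at room temperature.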

A short description of test [4]: Caspase-3/7 induction in HepG2 cells by small molecules, qHTS cell viability counter screen (AID 1346981). Also: series mostly up to about 92 µM; nearly all actives have a fitted effect of over 30% in size. In short, it runs like this: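 Steps: seed 2,000 HepG2 cells per well; incubate 5 hr at 37 C; pin-add compounds in DMSO; incubate 16 hr; add CellTiter-Fluor; after 1 hr at 37 C and 5% CO2, read fluorescence.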
Test [5] has as its target Nuclear receptor subfamily 1 group I member 2 (Homo sapiens) (UniProt O75469). The test is described as follows: CYP3A4 induction through human pregnane X receptor (PXR) by small molecules, qHTS assay (AID 1346984). Also: nearly all actives have a fitted effect of over 40% in size. In short, it runs like this:
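Steps: seed DPX-2 cells, 5 hr at 37C; pin-transfer compounds; 24 hr at 37C; add Luciferin-IPA (3uM final), 3 hr at 37C; add One-Glo, 30 min RT; read luminescence.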

The target is the same in test [6]. The experiment in a line: Human pregnane X receptor (PXR) activation by small molecules, qHTS assay (AID 1346985). Also: nearly all actives have a fitted effect of over 40% in size. Also: potency is read from the fitted curve at half-maximal effect. Put shortly:
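DPX-2 cells (HepG2 co-transfected with a PXR response element and a CYP3A4-promoter luciferase construct) were seeded at 2,000 per well, rested 5 hr at 37C, then exposed to DMSO-dissolved compounds for 24 hr. Activation was read as luciferase luminescence.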

The target in test [7] is Cytochrome P450 2C19 (Homo sapiens) (UniProt P33261). The test is described as follows: Cytochrome P450 Family 2 Subfamily C Member 19 (CYP2C19) small molecule antagonists: luciferase reporter qHTS assay (AID 1671197). Also: nearly all actives have a fitted effect of over 65% in size. Also: potency is read from the fitted curve at half-maximal effect. Put shortly: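 Enzyme-substrate mix with proluciferin substrate (P450-Glo CYP2C19 system) preincubated with compounds 10 min at room temperature; NADPH regeneration solution added, 37C for 1 h; detection reagent stops reaction, luminescence read after 20 min. Ketoconazole positive control.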

Test [8] has as its target Cytochrome P450 1A2 (Homo sapiens) (UniProt P05177). The experiment in a line: Cytochrome P450 Family 1 Subfamily A Member 2 (CYP1A2) small molecule antagonists: luciferase reporter qHTS assay (AID 1671199). Also: nearly all actives have a fitted effect of over 50% in size. Also: potency is read from the fitted curve at half-maximal effect. Put shortly:
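Inhibition of CYP1A2 conversion of proluciferin to luciferin, detected by luminescence. Reaction run 1 h at room temperature with NADPH regeneration after brief compound preincubation.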

Test [9] has as its target Voltage-gated inwardly rectifying potassium channel KCNH2 (Homo sapiens) (UniProt Q12809). The experiment in a line: Human Ether-a-go-go-Related Gene (hERG) channel small molecule antagonists: fluorescence cell-based qHTS assay (AID 1671200).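 Also: hERG-expressing U2OS cells given a thallium stimulus after FluxOR II dye loading; series mostly up to about 77 µM; nearly all actives have a fitted effect of over 50% in size.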 Put shortly:
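U2OS cells expressing the channel were plated at 1000 cells/well, incubated overnight at 37 C, then loaded with FluxOR II thallium-sensitive dye for 1 h at room temperature in the dark, with a further 10 min at room temperature before stimulation.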
(hERG is a cardiac potassium channel; its block is linked to QT prolongation.)

The target in test [10] is Nuclear receptor subfamily 1 group I member 2 (Homo sapiens) (UniProt O75469). The experiment in a line: Human pregnane X receptor (PXR) small molecule agonists, qHTS assay (AID 1346982). Also: nearly all actives have a fitted effect of over 35% in size. Put shortly: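 Agonist mode qHTS: PXR-Luc HepG2 cells plated 5 hr before DMSO-dissolved compounds were pinned in, cultured 24 hr at 37 C, 5% CO2; ONE-Glo luminescence readout.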
Test [11] addresses Cytochrome P450 2C9 (Homo sapiens) (UniProt P11712). The experiment in a line: Cytochrome P450 Family 2 Subfamily C Member 9 (CYP2C9) small molecule antagonists: luciferase reporter qHTS assay (AID 1671198). Also: nearly all actives have a fitted effect of over 50% in size. Also: potency is read from the fitted curve at half-maximal effect. Put shortly:
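CYP2C9 activity was measured with a P450-Glo proluciferin substrate. Enzyme–substrate mix was held with compound for 10 min at room temperature, then NADPH regeneration solution was added for 1 h at 37C. Luciferin product was read as luminescence.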
(A reporter such as luciferase makes a cellular process visible.)

The target in test [12] is Cytochrome P450 3A4 (Homo sapiens) (UniProt P08684). The test is described as follows: Cytochrome P450 Family 3 Subfamily A Member 4 (CYP3A4) small molecule antagonists: luciferase reporter qHTS assay (AID 1671201). Also: series mostly up to about 120 µM; nearly all actives have a fitted effect of over 50% in size. Put shortly:
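P450-Glo CYP3A4 system with proluciferin substrate; compounds preincubated 10 min RT with enzyme-substrate mix, then NADPH regeneration added for 1 h RT. Detection reagent 20 min, luminescence read as relative luminescence units.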

The target in test [13] is Nuclear receptor subfamily 1 group I member 2 (Rattus norvegicus) (UniProt Q9R1A7). The test is described as follows: Rat pregnane X receptor (rPXR) activation by small molecules, qHTS assay (AID 1346983). Also: nearly all actives have a fitted effect of over 20% in size. Conditions: rPXR luciferase reporter cells, One-Glo luminescence, 24 h; max activation: stronger effect = higher value. Put shortly:
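Cell-based rPXR luciferase reporter assay, 2,000 cells per well, rested 5hr at 37 C before compound addition in DMSO, then 24 hr at 37 C. One-Glo reagent was added and luminescence read after 30 min at room temperature.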

For test [14], the target named is Cytochrome P450 2D6 (Homo sapiens) (UniProt P10635). The experiment in a line: Cytochrome P450 Family 2 Subfamily D Member 6 (CYP2D6) small molecule antagonists: luciferase reporter qHTS assay (AID 1671196). In short, it runs like this:
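P450-Glo format: CYP2D6 converts a proluciferin substrate to luciferin in an NADPH-driven reaction lasting 1 h at room temperature. Light output, proportional to CYP2D6 activity, reflects interference by test chemicals.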

Unmarked numbers belong to inactive results. Inconclusive results are not listed. Active and inactive are the calls of the source. Calls follow the shape of the dose curve; as a rule, active = well fitted curve in the direction sought with a large enough effect in the repeat runs; inconclusive = weak or mixed curves; inactive = no such curve, though single readings can be large; an effect the other way counts as inactive or inconclusive.
% is scaled to controls: 0 for no effect and ±100 for the full control effect.

Chain of Cytochrome P450 1A2 (Homo sapiens) (P05177 whole entry, looked up): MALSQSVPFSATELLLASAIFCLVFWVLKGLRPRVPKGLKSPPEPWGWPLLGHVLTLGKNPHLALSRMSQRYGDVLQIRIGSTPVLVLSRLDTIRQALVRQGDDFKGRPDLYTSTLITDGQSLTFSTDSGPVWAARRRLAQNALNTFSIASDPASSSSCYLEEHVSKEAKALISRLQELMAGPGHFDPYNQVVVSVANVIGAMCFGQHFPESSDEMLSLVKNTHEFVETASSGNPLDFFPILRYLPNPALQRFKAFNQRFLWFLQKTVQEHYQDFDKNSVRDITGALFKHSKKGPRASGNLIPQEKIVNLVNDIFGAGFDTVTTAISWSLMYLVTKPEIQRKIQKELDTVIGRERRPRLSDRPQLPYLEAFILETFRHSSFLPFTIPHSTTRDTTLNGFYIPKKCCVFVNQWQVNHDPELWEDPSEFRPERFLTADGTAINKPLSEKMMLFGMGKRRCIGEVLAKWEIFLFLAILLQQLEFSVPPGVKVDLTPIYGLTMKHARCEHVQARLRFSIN
Chain of Cytochrome P450 3A4 (Homo sapiens) (P08684 whole entry, looked up): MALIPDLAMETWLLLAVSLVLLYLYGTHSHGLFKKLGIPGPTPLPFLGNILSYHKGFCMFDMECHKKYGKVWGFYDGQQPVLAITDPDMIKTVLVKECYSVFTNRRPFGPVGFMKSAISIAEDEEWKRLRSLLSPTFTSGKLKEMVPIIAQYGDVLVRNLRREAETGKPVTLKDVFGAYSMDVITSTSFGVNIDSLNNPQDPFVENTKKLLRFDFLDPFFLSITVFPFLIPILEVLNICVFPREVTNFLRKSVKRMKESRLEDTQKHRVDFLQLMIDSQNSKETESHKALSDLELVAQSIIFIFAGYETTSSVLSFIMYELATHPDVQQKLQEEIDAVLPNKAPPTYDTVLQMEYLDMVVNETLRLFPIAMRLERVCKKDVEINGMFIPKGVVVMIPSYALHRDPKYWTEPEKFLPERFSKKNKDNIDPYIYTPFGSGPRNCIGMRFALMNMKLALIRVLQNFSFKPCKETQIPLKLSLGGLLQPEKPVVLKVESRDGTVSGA
Chain of Cytochrome P450 2C19 (Homo sapiens) (P33261 whole entry, looked up): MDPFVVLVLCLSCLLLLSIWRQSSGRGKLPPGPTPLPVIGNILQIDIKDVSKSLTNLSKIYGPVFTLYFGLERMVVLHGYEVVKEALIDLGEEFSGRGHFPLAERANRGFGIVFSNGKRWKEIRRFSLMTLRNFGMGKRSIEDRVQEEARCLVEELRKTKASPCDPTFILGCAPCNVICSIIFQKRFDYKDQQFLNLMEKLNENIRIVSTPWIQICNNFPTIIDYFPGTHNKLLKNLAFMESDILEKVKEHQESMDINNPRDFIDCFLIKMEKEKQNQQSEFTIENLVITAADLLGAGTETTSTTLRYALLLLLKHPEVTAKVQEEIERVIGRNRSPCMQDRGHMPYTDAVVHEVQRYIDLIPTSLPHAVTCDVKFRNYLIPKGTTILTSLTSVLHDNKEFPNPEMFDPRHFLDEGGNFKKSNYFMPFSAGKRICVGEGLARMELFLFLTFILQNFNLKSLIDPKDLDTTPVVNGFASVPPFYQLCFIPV
Chain of Cytochrome P450 2C9 (Homo sapiens) (P11712 whole entry, looked up): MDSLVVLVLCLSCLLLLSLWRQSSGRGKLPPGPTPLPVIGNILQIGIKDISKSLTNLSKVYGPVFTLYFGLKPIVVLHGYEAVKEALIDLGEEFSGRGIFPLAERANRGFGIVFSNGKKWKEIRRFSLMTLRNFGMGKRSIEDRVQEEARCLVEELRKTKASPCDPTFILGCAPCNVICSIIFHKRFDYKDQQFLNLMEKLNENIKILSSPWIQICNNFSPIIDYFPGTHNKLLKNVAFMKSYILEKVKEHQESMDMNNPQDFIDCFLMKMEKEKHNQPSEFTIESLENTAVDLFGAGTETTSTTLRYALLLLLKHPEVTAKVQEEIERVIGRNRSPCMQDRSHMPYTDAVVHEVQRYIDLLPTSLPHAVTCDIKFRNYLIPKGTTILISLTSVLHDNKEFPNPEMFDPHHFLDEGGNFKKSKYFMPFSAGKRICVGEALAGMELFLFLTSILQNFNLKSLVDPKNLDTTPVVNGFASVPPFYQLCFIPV
Chain of Cytochrome P450 2D6 (Homo sapiens) (P10635 whole entry, looked up): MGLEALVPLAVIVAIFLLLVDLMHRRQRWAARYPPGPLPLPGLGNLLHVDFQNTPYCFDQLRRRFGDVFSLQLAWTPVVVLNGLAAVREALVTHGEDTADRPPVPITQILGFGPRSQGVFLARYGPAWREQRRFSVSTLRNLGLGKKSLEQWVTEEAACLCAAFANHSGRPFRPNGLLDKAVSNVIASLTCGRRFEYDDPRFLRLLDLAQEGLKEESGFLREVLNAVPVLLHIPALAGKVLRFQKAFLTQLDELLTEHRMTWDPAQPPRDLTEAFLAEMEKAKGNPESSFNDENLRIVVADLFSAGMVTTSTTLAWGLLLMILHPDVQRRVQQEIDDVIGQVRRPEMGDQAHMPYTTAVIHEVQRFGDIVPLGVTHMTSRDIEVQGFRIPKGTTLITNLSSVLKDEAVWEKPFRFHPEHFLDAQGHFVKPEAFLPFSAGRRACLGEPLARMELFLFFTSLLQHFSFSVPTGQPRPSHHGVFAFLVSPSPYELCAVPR
Chain of Voltage-gated inwardly rectifying potassium channel KCNH2 (Homo sapiens) (Q12809 whole entry, looked up): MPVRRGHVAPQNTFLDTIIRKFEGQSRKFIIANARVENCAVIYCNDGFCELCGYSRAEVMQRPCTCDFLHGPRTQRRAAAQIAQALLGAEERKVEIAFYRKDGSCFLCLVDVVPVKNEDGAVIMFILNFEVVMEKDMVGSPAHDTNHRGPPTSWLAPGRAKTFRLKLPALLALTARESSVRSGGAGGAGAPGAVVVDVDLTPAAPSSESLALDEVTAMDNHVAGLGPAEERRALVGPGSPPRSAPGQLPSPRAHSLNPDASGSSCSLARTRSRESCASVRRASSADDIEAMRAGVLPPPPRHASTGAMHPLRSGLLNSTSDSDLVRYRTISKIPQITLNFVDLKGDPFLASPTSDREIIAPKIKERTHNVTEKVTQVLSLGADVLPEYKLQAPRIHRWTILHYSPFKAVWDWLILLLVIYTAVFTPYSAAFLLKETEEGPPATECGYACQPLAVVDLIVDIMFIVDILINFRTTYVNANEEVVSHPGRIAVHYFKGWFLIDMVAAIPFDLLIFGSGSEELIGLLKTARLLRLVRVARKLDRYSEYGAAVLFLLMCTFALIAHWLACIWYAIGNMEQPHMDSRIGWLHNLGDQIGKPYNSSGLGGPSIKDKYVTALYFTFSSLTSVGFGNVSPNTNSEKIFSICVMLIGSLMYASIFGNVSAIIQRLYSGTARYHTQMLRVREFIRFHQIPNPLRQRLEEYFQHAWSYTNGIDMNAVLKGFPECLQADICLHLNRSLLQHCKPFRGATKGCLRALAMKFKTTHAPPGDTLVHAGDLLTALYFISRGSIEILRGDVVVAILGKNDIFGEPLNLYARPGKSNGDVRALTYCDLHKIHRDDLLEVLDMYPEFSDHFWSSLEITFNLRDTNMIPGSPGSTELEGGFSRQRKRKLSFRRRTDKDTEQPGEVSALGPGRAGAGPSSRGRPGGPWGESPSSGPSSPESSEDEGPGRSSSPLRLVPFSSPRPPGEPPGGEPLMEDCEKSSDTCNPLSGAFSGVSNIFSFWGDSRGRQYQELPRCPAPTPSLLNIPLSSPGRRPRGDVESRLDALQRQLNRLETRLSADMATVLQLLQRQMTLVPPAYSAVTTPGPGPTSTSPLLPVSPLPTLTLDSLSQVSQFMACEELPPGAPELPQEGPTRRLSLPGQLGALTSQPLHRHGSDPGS
Chain of Nuclear receptor subfamily 1 group I member 2 (Homo sapiens) (O75469 whole entry, looked up): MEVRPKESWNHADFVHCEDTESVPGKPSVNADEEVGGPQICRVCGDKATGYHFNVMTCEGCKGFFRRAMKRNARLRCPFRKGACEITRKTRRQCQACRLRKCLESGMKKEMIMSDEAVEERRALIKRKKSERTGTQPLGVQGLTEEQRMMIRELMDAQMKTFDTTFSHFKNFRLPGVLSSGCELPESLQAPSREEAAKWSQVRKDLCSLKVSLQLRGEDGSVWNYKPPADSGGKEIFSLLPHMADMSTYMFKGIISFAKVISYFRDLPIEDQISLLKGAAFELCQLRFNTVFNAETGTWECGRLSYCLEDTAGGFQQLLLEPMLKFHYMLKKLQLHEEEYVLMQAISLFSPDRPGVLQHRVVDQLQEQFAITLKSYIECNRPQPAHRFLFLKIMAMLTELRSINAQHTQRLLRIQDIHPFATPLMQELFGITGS
Chain of Nuclear receptor subfamily 1 group I member 2 (Rattus norvegicus) (Q9R1A7 whole entry, looked up): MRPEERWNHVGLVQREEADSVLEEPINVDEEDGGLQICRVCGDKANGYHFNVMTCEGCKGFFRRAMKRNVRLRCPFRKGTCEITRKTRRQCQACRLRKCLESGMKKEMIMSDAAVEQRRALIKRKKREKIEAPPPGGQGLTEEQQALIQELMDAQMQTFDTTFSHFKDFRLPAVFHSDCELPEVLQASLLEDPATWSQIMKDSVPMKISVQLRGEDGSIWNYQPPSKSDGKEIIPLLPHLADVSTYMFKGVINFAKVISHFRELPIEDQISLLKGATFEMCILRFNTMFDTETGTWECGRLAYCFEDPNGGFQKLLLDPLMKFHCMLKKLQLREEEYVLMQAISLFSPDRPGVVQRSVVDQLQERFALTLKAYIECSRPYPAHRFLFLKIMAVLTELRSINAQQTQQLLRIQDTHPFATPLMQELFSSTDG

Turning to `CCOC(=O)c1cnc2c(cnn2CC)c1NN=C(C)C`, the result in test [1] and in test [3] was inactive. Besides, the Potency result in test [2], in test [4], in test [5] and in [9] was “inactive” throughout. For the same compound, the Potency in [6] was 8.91 µM (active); in [7] it was 30.9 µM (active); in [8] it was 2.04 µM (active).

With `O=C(O)CC(C(=O)O)S(=O)(=O)O` (stereo not drawn), the call in [1] and in test [3] was inactive. The Potency result in test [2], in [4], in test [10], in test [11] and in test [12] was “inactive” throughout. Further, the Potency was 8.94 µM (active) in test [7] and 31.7 µM (active) in test [8].

Turning to `CC(=O)Nc1ccc(OCC(O)CNC(C)C)cc1` (stereo not drawn), the compound was classed as inactive in test [1] and in test [3]. In addition, the Potency entry in [2], in [4], in [5], in test [6], in test [14] and in test [7] was “inactive” throughout. Further, the Potency result in test [11], in test [8], in test [9] and in [12] was “inactive” throughout. Further, the max activation in test [13] is 0.433%.

Consider `CC(=O)c1ccc2ccccc2c1`, for which the compound was called inactive in test [1] and in [3]. Also, the Potency entry in [2], in [4], in test [10], in [11], in [9] and in [12] was “inactive” throughout. Further, the values for the Potency in [7] and in test [8] were 28.3 µM (active) and 7.96 µM (active), respectively.

Turning to `CC1=CC(=O)[C@H]2C[C@@H]1C2(C)C`, the call in test [1] and in test [3] was inactive. Besides, the Potency result in test [2], in test [4], in test [14], in [7], in [11] and in test [8] was “inactive” throughout. For the same compound, the Potency entry in test [9] and in test [12] was “inactive” each time.

For the compound `Nc1ccncc1N`, the compound was called inactive in [1] and in test [3]. Moreover, the Potency entry in test [2], in [4], in test [5], in test [6], in test [14] and in [7] was “inactive” each time. Moreover, the Potency result in test [11], in test [9] and in [12] was “inactive” in each case. Also, in test [13], the max activation is -0.418%.

As for `NC(=O)NC1N=C([O][Al])NC1=O` (stereo not drawn), the call in test [1] and in test [3] was inactive. Also, the Potency result in test [2], in test [4], in [10], in test [7], in [11] and in test [9] was “inactive” each time.

On to `CCNS(=O)(=O)c1ccc(C)cc1`, for which the compound was called inactive in [1] and in test [3]. Besides, the Potency result in [2], in test [4], in test [10], in test [11] and in test [12] was “inactive” throughout. Moreover, the Potency in test [7] was 20.6 µM (active); in [8], 41.1 µM (active).

On to `Cc1ccc(-c2ccccc2C#N)cc1`, for which the outcome in test [1] and in [3] was inactive. Besides, the Potency entry in test [2], in [4], in test [14] and in test [9] was “inactive” in each case. In addition, the Potency in test [7] was 17.4 µM (active); in test [11], 15.5 µM (active); in test [8], 13.8 µM (active).

In the case of `O=C(O)c1cc(C(=O)O)cc(C(=O)O)c1`, the call in [1] and in [3] was inactive. Besides, the Potency result in test [2], in test [4], in [10], in test [11], in test [8] and in [9] was “inactive” throughout. For the same compound, in [12], the Potency result is “inactive”.
